Assay outcomes from PubChem BioAssay.
PGC1a acetyl inh = lowers PGC1a acetylation signal in U2OS cells | actives 0.17% (n = 350,000) | inhibition, % at 15.6 µM | AID 651687 | AlphaScreen anti-acetyl-lysine; with virally co-expressed GCN5 acetyltransferase;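 active = every replicate shows inhibition of at least 40%; inconclusive = mean inhibition at least 40% but some replicate below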;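 note: 0% = neutral control wells and 100% = positive control wells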
INS-1E GSIS act = GLuc luminescence reporter in INS-1E cells, primary screen for activators of glucose-dependent secretion of insulin; INS-1E GLuc reporter insulin secretion, 2-3 h; activation, % at 16.6 µM; actives 0.61% (n = 370,000);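 active = lowest replicate activation of at least 40%, so every replicate reaches that level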;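 note: 0% = median of neutral control wells and 100% = median of IBMX positive control wells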
DENV2 CPE = protects cells from dengue virus 2 cytopathic effect; actives 1.7% (n = 350,000); DENV2-infected cells, cytopathic effect rescue, plate reader; CPE inhibition, % at 9.99 µM; in the data active = CPE inhibition above about 20%, passing the limit was not always enough; inconclusive = no clear call, values can overlap the other calls; tested in BHK-21 cells;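 note: 0% = median of neutral control wells and 100% = median of positive control wells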
Ecoli rRNA inh = inhibitors of bacterial rRNA selective over humanized ribosomes. actives 1.6% (n = 350,000). GFP signal change (wild-type ribosome), % (no concentration beside the values). E. coli WT GFP vs humanized-ribosome RFP mutants, fluorescence, 24 h; active compounds read low; DMSO median 0, no signal -100;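 active = significant combined selectivity score with lowered wild-type GFP, culture density cut under 30%, mutant RFP and density less affected; inactive = any of these conditions unmet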
CaV13 FRET inh = Disruptors of the CACNA1D IQ motif to Ca2+-dependent inactivation inhibitor domain association, primary screening, Förster resonance energy transfer in intact living …; inhibition, % at 12.3 µM; HEK cells, CFP/YFP FRET ICDI-IQ, plate reader, 10 min; percent FRET-ratio fall versus neutral wells; actives 0.098% (n = 340,000);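 active = mean replicate inhibition of at least 30% and at least 1% of replicates passing that level; inconclusive = only one of the two criteria is met; inactive = neither criterion is met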;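 note: 0% = median of the neutral control wells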
ERAP1 inh = inhibitors of human ERAP1 aminopeptidase; Q9NZ08; recombinant ERAP1, Leu-AMC fluorescence, 60 min; inhibition, % at 10.7 µM; actives 0.15% (n = 340,000); AID 652197;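 active = mean replicate inhibition of at least 30%, or all replicates individually reaching that 30% level; inactive = mean below 30% and not every replicate reaching it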;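 note: 0% = neutral control wells and 100% = L-leucinethiol positive control wells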
Target sequence (Q9NZ08 whole entry, looked up): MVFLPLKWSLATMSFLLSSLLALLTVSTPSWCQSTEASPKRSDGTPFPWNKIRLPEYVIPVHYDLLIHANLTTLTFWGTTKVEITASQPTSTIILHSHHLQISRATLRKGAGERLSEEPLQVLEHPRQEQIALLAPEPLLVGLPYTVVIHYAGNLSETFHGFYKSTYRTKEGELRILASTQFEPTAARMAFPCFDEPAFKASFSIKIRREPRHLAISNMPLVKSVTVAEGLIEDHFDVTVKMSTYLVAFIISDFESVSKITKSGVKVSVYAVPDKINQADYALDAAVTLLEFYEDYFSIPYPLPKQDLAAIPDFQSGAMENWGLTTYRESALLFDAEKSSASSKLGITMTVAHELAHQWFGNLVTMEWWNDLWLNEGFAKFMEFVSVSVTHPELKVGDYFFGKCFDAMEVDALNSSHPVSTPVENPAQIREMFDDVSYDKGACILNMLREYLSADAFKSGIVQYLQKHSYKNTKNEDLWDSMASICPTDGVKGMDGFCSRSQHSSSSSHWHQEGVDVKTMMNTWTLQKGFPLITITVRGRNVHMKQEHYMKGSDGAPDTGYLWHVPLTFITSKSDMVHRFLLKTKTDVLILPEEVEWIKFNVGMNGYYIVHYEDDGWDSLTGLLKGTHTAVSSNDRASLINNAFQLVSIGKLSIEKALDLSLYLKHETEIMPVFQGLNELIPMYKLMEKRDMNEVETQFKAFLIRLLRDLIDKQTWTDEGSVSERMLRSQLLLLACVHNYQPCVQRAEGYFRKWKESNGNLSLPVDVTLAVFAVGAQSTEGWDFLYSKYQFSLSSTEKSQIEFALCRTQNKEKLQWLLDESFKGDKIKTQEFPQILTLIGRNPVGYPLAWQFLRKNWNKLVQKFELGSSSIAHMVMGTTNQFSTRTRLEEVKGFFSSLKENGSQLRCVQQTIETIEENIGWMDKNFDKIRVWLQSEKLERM
The depositor's hits bear a star; ? = inconclusive; nt = no result given. An excerpt weighted towards active compounds, which were near 3.2% of everything screened.

SMILES	PGC1a acetyl inh	INS-1E GSIS act	DENV2 CPE	Ecoli rRNA inh	CaV13 FRET inh	ERAP1 inh
CCOc1ccc(C(=O)Nc2cccc3cccnc23)cc1	nt	-4	1	8	-4	1
O=C(Nc1ccc(F)cc1)N1C[C@@H]2N[C@H](C1)C2c1ccc(/C=C/c2ccccc2)cc1 (stereo partly drawn)	-15	-17	0	-58	nt	nt
N#C[C@H]1[C@H](c2ccccc2C2=CCCCC2)[C@@H](CO)N1S(=O)(=O)c1cccc(F)c1	-25	-9	31*	-30	nt	-2
COc1ccc(C2/C=C\CN(C(=O)c3ccc(C)cc3)CC(=O)N2Cc2ccc(F)cc2)cc1 (stereo not drawn)	-12	-39	9	-33	-5	3
S=C1NC2=C(CCCC2=C2SCCCS2)C(c2ccccc2)N1 (stereo not drawn)	12	2	-3	-2	-7	-5
S=c1[nH]nc(C(c2ccccc2)C2CCCCC2)o1 (stereo not drawn)	15	35	4	-27*	-5	-1
CN(C)CCCN(C(=O)CCOc1ccccc1)c1nc2ccc(F)cc2s1	50*	45*	?	6	-2	3
CS(=O)(=O)c1ccc(C(=O)OCc2nnc(-c3ccccc3)o2)cc1[N+](=O)[O-]	nt	71*	8	1	-5	-2
N#Cc1ccccc1S(=O)(=O)N1CCN(CC(=O)NC(=O)NC2CCCCC2)CC1	nt	-4	-4	5	-2	1
C[C@@H]1CN([C@@H](C)CO)C(=O)c2cc(NC(=O)Nc3ccc(C(F)(F)F)cc3)ccc2O[C@@H](C)CCCCO[C@H]1CN(C)Cc1ccc(Cl)c(Cl)c1	-4	18	24*	0	nt	2
Cc1cc(C(F)(F)F)n(-c2nc(C(=O)NNS(=O)(=O)c3ccccc3[N+](=O)[O-])cs2)n1	110*	26	nt	-11	-5	3
COc1ccc(NC(=O)N(C)C[C@H]2Oc3ccc(NC(=O)Nc4ccc(C(F)(F)F)cc4)cc3CC(=O)N([C@H](C)CO)C[C@@H]2C)cc1	-8	-5	-10	-3	nt	2
C[C@@H]1CCCCO[C@@H](CN(C)S(=O)(=O)c2ccccc2)[C@H](C)CN([C@@H](C)CO)C(=O)c2cc(NC(=O)Nc3ccc(F)cc3)ccc2O1	6	-9	-11	-3	nt	-4
C[C@H]1CN([C@@H](C)CO)C(=O)c2cc(NC(=O)C3CC3)ccc2O[C@H]1CN(C)Cc1ccc(Cl)c(Cl)c1	-8	-11	-4	-2	nt	2
Cn1cnc(S(=O)(=O)N[C@@H]2C=C[C@H](CC(=O)NCC3CCCCC3)O[C@H]2CO)c1	5	8	14	1	nt	1
Cc1cccc(-c2ccc([C@@H]3[C@H](CO)N4C(=O)CN(C(=O)c5cnccn5)C[C@@H]34)cc2)c1	nt	11	nt	1	nt	nt
N#C[C@@H]1[C@H](c2ccc(C#Cc3ccccc3F)cc2)[C@H](CO)N1C(=O)C1CCC1	-6	-2	102*	1	nt	0
Cc1cc(C)cc(OCCCN2CCC(C(O)(c3ccccc3)c3ccccc3)CC2)c1	nt	182*	0	-50	-8	-2
COc1ccc(CNCC(O)COc2ccc(C(C)(C)c3ccccc3)cc2)cc1 (stereo not drawn)	nt	73*	0	-58	-21	1
Cc1ccc(SCC(=O)Nc2ccc(-c3nc4ccccc4[nH]3)cc2)cc1	-26	-8	38*	-2	-4	5
COc1ccc(Cn2nnnc2C(CC(C)C)N2CCC(C(N)=O)CC2)cc1 (stereo not drawn)	nt	8	1	6	43*	-1
COc1ccc(NS(=O)(=O)c2cccc(NC(=O)c3ccc(Cl)nc3)c2)cc1	nt	-27	-5	-25*	4	-5
C[C@@H]1CN([C@H](C)CO)C(=O)Cc2cc(NC(=O)C3CC3)ccc2O[C@@H]1CN(C)Cc1ccc(-c2ccccc2)cc1	-5	-10	2	-5	nt	1
COc1ccc(Cl)cc1NC(=O)CN(C)S(=O)(=O)c1cccs1	-9	10	4	-32*	-7	-4
C[C@@H]1CN([C@@H](C)CO)C(=O)c2cc(NC(=O)Cn3cnnn3)ccc2O[C@@H]1CN(C)C(=O)Nc1ccc(C(F)(F)F)cc1	2	-8	17	-27	nt	-1
SMILES	PGC1a acetyl inh	INS-1E GSIS act	DENV2 CPE	Ecoli rRNA inh	CaV13 FRET inh	ERAP1 inh
O=C(Nc1nnc(CCS(=O)(=O)c2ccc3ccccc3c2)s1)c1cccs1	-17	106*	nt	nt	-3	nt
C[C@@H]1CN([C@H](C)CO)C(=O)CCCn2nncc2CO[C@@H]1CN(C)CC1CCCC1	3	33	3	-1	nt	0
CC[N+](CC)(CC)CCOc1ccc(/C=C/c2ccccc2)cc1	-12	-1	-5	-53	-5	6
COC(=O)C[C@@H]1CC[C@@H]2[C@@H](COc3ccc(NC(=O)c4cccc(F)c4)cc3C(=O)N2C)O1	-6	-5	-5	-2	nt	0
O=C(c1cccnc1)N1CC(=O)N2[C@H](C1)[C@H](c1ccc(C#CCC3CCCC3)cc1)[C@@H]2CO	-7	-16	-11	-14	nt	-2
CCCCCCCCNCCS(=O)(=O)NCCCCCCCC	nt	682*	-6	-35	-10	3
CCOc1cc(CNc2ccc(Br)cc2)cc(Br)c1OCC(=O)NC(C)(C)C	2	-31	5	1	-6	-2
COc1cccc(C#Cc2ccc([C@H]3[C@H](CO)N4C(=O)CN(C(=O)C5CC5)C[C@@H]34)cc2)c1	-20	-12	0	-3	nt	2
COc1cccc(-c2cnc3c(c2)C(=O)N([C@H](C)CO)C[C@@H](C)[C@@H](CN(C)Cc2ccc(F)cc2)O3)c1	11	-18	-8	-6	nt	-1
O=C1/C(=C/c2cccs2)SC(=S)N1NS(=O)(=O)c1ccccc1	13	0	-7	-27*	-5	3
Cc1noc(C)c1S(=O)(=O)Nc1ccc2c(c1)C(=O)N([C@@H](C)CO)C[C@H](C)[C@H](CN(C)S(C)(=O)=O)OCCCC[C@@H](C)O2	12	-11	2	1	nt	-1
C=CCc1ccccc1Oc1cc(OC)nc(N)n1	nt	63*	0	-4	-6	-1
COCC(=O)Nc1ccc2c(c1)[C@@H]1C[C@@H](CC(=O)NCc3ccccc3)O[C@H](CO)[C@@H]1O2	10	13	1	2	nt	-1
Cc1ccc(S(=O)(=O)CCC(=O)OCc2ccc(Cl)cc2)cc1	nt	37	6	-26*	nt	3
CCC(C)c1ccccc1OCCCN(C)Cc1ccccc1 (stereo not drawn)	-48	192*	0	-51	-18	1
CCC(CO)Oc1cc(NC(=O)c2ccc(F)cc2)c2ncn(C(C)C)c2c1 (stereo not drawn)	4	6	?	7	-7	6
C[C@@H]1CCCCO[C@@H](CN(C)C(=O)Nc2cccc3ccccc23)[C@@H](C)CN([C@H](C)CO)C(=O)c2cc(NC(=O)Nc3ccc(C(F)(F)F)cc3)ccc2O1	8	3	-1	0	nt	-3
COc1ccc(NC(=S)Nc2ncccc2C)c(OC)c1	nt	-2	nt	-31*	-8	-1
